Measurements as given in PubChem BioAssay (NCATS).
Inconclusive results are not listed. Activity calls are given as the source filed them. Unless noted, the call rests on the fitted dose curve; in most records, active means well fitted curve in the direction sought with a large enough effect; inconclusive means small, poorly fitted or top-dose-only effect, or another doubt; inactive means no such curve, though single readings can be large; an effect the other way counts as inactive or inconclusive.

Legend:
[1] = P-glycoprotein substrates identified in KB-8-5-11 adenocarcinoma cell line, qHTS therapeutic library screen (AID 1346987); further: nearly all actives have a fitted effect of over 65% in size
In short: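 Human cervical adenocarcinoma KB-8-5-11 cells, selected in colchicine to over-express P-gp and assayed without it, were exposed for 72 h to titrated compounds. An ATP-based luminescent viability signal gave AC50.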

[2] = biological target: Atrial natriuretic peptide receptor 2 (Homo sapiens) (UniProt P20594); assay: Natriuretic polypeptide receptor (hNpr2) antagonism - Pilot subtype selectivity assay (AID 1347050; calls by dose curve)
Chain of Atrial natriuretic peptide receptor 2 (Homo sapiens) (P20594 whole entry, looked up): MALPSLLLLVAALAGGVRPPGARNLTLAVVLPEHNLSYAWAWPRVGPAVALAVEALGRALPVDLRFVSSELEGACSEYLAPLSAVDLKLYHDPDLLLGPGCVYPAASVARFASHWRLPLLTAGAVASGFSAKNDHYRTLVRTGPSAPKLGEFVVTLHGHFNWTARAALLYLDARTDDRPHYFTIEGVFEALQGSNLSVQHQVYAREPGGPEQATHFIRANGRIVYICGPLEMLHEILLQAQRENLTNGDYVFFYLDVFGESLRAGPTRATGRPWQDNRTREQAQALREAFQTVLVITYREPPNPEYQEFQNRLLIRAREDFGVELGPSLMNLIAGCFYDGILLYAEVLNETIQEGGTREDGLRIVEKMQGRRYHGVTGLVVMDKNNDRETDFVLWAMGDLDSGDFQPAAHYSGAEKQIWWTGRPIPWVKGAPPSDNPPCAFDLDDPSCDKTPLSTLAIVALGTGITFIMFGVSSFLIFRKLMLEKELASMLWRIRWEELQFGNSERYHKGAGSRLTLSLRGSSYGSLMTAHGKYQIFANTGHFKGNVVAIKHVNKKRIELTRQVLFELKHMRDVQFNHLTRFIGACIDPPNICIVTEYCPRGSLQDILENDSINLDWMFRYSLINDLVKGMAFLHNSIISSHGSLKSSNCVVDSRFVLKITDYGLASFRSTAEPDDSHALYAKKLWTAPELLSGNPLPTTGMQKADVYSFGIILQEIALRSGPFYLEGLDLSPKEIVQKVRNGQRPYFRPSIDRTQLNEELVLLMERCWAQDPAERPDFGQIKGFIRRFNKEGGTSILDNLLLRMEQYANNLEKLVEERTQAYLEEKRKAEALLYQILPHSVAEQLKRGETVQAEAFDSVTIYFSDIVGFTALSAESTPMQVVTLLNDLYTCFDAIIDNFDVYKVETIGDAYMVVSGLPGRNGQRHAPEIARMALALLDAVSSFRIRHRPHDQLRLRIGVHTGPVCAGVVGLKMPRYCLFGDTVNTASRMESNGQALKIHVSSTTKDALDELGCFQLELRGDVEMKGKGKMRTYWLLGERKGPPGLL
In short: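 Luminescence from a genetically encoded cGMP luciferase biosensor in hNpr2-expressing HEK293 cells is read before and 20 min after adding 1 nM hNppC. Test compounds, in interplate 1:5 titrations, are added 30-50 min ahead of the agonist.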

[3] = NS1 protein of Zika virus - qHTS assay to identify small molecule inhibitors in human HEK 293 cells (AID 1347053); further: series mostly up to about 46 µM; nearly all actives have a fitted effect of over 55% in size
In short: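 TR-FRET signal from two anti-ZIKV NS1 antibodies quantified NS1 in HEK 293 cells 24 h after MR766 infection at MOI = 0.5; compounds were added 1 h before virus. Uninfected cells and infected cells defined the NS1 normalization range.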

[4] = biological target: T1, Tyrosine-protein phosphatase non-receptor type substrate 1 (Homo sapiens) + Leukocyte surface antigen CD47 (Homo sapiens) (UniProt P78324+Q08722); assay: CD47-SIRPalpha protein protein interaction - LANCE assay qHTS validation (AID 1347057; active means well fitted curve in the direction sought with a large enough effect in the signal ratio, with a control signal flat, not every such curve was filed as active; the % refers to the signal ratio; further: series mostly up to about 38 µM)
T1 sequence (P78324 whole entry, looked up, the tested form may be a part): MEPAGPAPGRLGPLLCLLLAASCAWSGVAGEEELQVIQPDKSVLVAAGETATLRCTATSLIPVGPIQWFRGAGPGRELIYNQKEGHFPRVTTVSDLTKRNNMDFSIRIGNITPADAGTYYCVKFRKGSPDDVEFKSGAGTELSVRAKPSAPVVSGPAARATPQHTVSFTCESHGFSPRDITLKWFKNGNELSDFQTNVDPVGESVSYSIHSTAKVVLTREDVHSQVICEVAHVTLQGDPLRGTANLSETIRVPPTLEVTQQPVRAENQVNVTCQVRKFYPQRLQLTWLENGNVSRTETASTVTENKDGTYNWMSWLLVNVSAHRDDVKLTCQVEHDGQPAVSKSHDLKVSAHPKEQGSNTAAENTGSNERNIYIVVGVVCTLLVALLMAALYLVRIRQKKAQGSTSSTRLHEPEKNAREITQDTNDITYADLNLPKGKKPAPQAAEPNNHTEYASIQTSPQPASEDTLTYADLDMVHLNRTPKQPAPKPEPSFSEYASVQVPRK
T1 sequence (Q08722 whole entry, looked up, the tested form may be a part): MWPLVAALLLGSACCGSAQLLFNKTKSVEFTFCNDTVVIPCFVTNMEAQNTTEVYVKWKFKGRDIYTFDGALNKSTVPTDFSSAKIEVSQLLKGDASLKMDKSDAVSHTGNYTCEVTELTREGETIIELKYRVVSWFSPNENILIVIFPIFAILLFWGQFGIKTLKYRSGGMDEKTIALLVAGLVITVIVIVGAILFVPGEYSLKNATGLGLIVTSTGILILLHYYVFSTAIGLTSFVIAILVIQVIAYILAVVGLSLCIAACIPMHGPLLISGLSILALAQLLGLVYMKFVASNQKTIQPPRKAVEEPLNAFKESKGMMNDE
In short: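 Inhibition of soluble CD47/SIRPalpha ectodomain association by titrated compounds, measured as 665/615 nm time-resolved FRET ratio after sequential 30 min room-temperature incubations.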

[5] = biological target: T1, Tyrosine-protein phosphatase non-receptor type substrate 1 (Homo sapiens) + Leukocyte surface antigen CD47 (Homo sapiens); assay: CD47-SIRPalpha protein protein interaction - Alpha assay qHTS validation (AID 1347059);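 further: bead proximity luminescence from CD47 binding SIRPalpha after compound preincubation with SIRPalpha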
In short: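 SIRPalpha-biotin 25 nM + cpd, 30 min RT, dark; add CD47-His 12.5 nM, 30 min; add Ni-NTA/SAV beads 10 ug/mL, 30 min; AlphaScreen. Buffer PBS pH 7.4 + 0.05% IGEPAL CA-630. Non-biotinylated SIRPalpha as control inhibitor.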

[6] = biological target: Parathyroid hormone/parathyroid hormone-related peptide receptor (Homo sapiens) (UniProt Q03431); assay: qHTS for PTHR1 Agonists: Optimization Screen against the NCGC LOPAC library (AID 1347079);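 further: GloSensor cAMP luminescence in HEK-293 GP2 cells expressing human PTHR1 with IBMX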
Chain of Parathyroid hormone/parathyroid hormone-related peptide receptor (Homo sapiens) (Q03431 whole entry, looked up): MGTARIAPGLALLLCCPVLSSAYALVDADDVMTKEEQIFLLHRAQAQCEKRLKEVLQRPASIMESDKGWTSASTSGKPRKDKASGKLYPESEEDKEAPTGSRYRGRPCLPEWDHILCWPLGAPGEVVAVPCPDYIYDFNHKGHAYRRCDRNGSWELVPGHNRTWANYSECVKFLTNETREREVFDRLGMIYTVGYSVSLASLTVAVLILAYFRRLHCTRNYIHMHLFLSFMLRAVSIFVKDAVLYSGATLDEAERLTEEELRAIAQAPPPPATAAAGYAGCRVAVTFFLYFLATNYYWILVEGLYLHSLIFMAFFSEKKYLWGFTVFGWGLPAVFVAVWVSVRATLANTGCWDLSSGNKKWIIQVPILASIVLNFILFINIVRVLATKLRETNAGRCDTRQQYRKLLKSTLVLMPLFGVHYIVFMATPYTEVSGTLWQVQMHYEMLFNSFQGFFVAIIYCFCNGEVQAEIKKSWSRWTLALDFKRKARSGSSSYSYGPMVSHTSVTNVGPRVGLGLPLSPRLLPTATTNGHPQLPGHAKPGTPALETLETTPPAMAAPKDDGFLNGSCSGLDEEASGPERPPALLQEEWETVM
In short: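 Signal increase flags agonism. GP2 cells, derived from HEK-293, express human PTHR1 and a GloSensor cAMP construct.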

[7] = qHTS of pediatric cancer cell lines to identify multiple opportunities for drug repurposing: Primary screen for TC32 cells (AID 1347089); further: nearly all actives have a fitted effect of over 60% in size
In short: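 Luminescent ATP read-out (CellTiter-Glo) of metabolically active TC32 cells after 48 h exposure. Concentration-response curves came from 11-point (MIPE, 0.78 nM–46 µM) or 8-point (NPC, 0.59 nM–46 µM) primary titrations; follow-up used 11 points.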

[8] = qHTS of pediatric cancer cell lines to identify multiple opportunities for drug repurposing: Primary screen for DAOY cells (AID 1347090); further: series mostly up to about 46 µM; nearly all actives have a fitted effect of over 55% in size
In short: (§1)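 Viability measured as metabolically active cells via CellTiter-Glo luminescence following 48 hours of compound exposure, 11-point dilutions in confirmatory testing. 500-1,000 cells/well plated 5 hours before dosing; controls were DMSO and 2.3 µM bortezomib.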

[9] = qHTS of pediatric cancer cell lines to identify multiple opportunities for drug repurposing: Primary screen for SJ-GBM2 cells (AID 1347091)
In short: as §1

[10] = qHTS of pediatric cancer cell lines to identify multiple opportunities for drug repurposing: Primary screen for A673 cells (AID 1347092); further: nearly all actives have a fitted effect of over 45% in size
In short: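 Cell viability of A673 measured by CellTiter-Glo ATP luminescence after 48 hours compound exposure. Dilution series spanned 0.78 nM to 46 µM (MIPE, 11-point) or 0.59 nM to 46 µM (NPC, 8-point); bortezomib 2.3 uM positive control.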

Measured: Potency

Nc1ncnc2n[nH]c(Nc3ccc(F)cc3)c12
inactive: [1] | [2] | [3] | [4] | [5] | [6]

COc1ccccc1N1CCN(CCN2C(=O)CC3(CCCC3)CC2=O)CC1
inactive: [1] | [2] | [3] | [4] | [5] | [6]

O=C(OCC1(COC(=O)c2cccnc2)CCCC(COC(=O)c2cccnc2)(COC(=O)c2cccnc2)C1O)c1cccnc1
inactive: [1] | [3] | [7] | [8] | [9] | [10]

CN(CC1(C)CCCO1)S(=O)(=O)c1ccc(Cl)c(S(N)(=O)=O)c1 (centres undefined)
inactive: [1] | [3] | [7] | [8] | [9] | [10]

CC1CC(=O)NN=C1c1ccc(NCC(C)(C)NCC(O)COc2cc(Cl)ccc2C#N)cc1 (centres undefined)
inactive: [1] | [3] | [7] | [8] | [9] | [10]

CCCC(=O)O[C@]1(C(=O)COC(=O)CC)CC[C@H]2[C@@H]3CCC4=CC(=O)CC[C@]4(C)[C@H]3[C@@H](O)C[C@@]21C
inactive: [1] | [3] | [7] | [8] | [9] | [10]

O=C(CO)[C@@H](O)[C@H](O)[C@@H](O)CO
inactive: [1] | [3] | [7] | [8] | [9]

O=C1NC(c2cccc([N+](=O)[O-])c2)=CCN1c1ccccc1O
inactive: [1] | [2] | [3] | [4] | [5] | [6]

CC(C)(C)C(O)/C=C/c1ccc2c(c1)OCO2 (centres undefined)
inactive: [1] | [3] | [7] | [8] | [9] | [10]

CC(=O)OCC(=O)Nc1cc(C#N)cc(NC(=O)COC(C)=O)c1Cl
inactive: [1] | [3] | [7] | [8] | [9] | [10]
